mHTT-CaM PPI inh: mHTT-calmodulin interaction abrogation. actives 3.6% (n = 190,000). inhibition, % at 15 µM. AlphaScreen His-mHTT/GST-CaM binding, luminescence
Pf apPOL inh: Pf-apPOL DNA polymerase inhibition. Recombinant Pf-apPOL, molecular beacon fluorescence, 1.5 h. inhibition, % at 10 µM. actives 0.25% (n = 210,000)
A number is an active result; – = inactive; · = no result shown; ! = not confirmed by another sample. This is a sample that favours compounds with a hit; in the whole collection about 3.5% have one here. Rule as the data show it: active = inhibition above about 50%; inactive = the rest.

SMILES	mHTT-CaM PPI inh	Pf apPOL inh
CCN(CC)CCC(c1ccc(OC)cc1)c1c(O)cc(OC)cc1OC (centres undefined)	–	–
CC(C)c1c(C2CCN(C(=O)c3cccc(C#N)c3)CC2)noc1N	–	–
Cc1ccc(-c2cc(C(F)(F)F)nc(SC3CC(=O)C4OCC3O4)n2)cc1 (centres undefined)	–	–
Cc1ccccc1OCC(=O)N1CCC(Cc2nc3cccnc3n2C)C1 (centres undefined)	–	–
C=CCOc1ccc(C(=O)N2CCCCC2CCN2CCCCC2)cc1 (centres undefined)	–	–
COc1ccc(-c2cc([C@H]3[C@@H]4C=CCC[C@@]4(C)C(=O)N3Cc3ccccc3)ccc2F)cc1	–	–
C=CCOc1ccccc1/C=c1\sc2nc(-c3ccc(C)cc3)nn2c1=O	–	–
COC(=O)c1ccc(OCC2c3cc(OC)c(OC)cc3CCN2C(=O)c2cc(OC)cc(OC)c2)cc1 (centres undefined)	–	–
CC1=NOC(=O)/C1=C/c1ccc(OCc2ccccc2F)c(Cl)c1	–	–
Oc1ccc(-c2[nH]ncc2-c2ccc(F)cc2)c(O)c1	–	–
Nc1ccc(Nc2ccc(N)cc2S(=O)(=O)O)cc1	97	·
O=C1C(=Cc2ccc(F)cc2)Oc2c1ccc(O)c2CN1CCCC1	–	–
COCc1cc(CN2CCCC2)c(O)c2ncccc12	100	–
CCn1cnnc1C1CCCCN1S(=O)(=O)c1cccs1 (centres undefined)	–	–
N#CC1=CN(c2cccc(Cl)c2)c2cc(F)ccc2S1(=O)=O	–	–
O=C1OC(/C=C/c2cccc([N+](=O)[O-])c2)=NC/1=C\c1cccc(F)c1	–	–
Cc1ccnc(NC(c2cccc(O)c2)c2ccc3ccc(C)nc3c2O)c1 (centres undefined)	93	–
COc1cccc(C(=O)N2CCc3c(c(C(=O)NCc4ccc5c(c4)OCO5)nn3C)C2)c1	50.9	–
COc1cccc(/C=C2\CCC3=C2OC(N)=C(C#N)C3c2cccc(OC)c2)c1 (centres undefined)	78	–
COc1ccccc1C(=O)N1CCC(CCOc2ccccc2F)CC1	52.3	–
CC(=O)Nc1ccc(S(=O)(=O)NCCSCc2ccc(Cl)c(Cl)c2)cc1	90.1	–
O=C(Nc1ccccc1C(F)(F)F)N1CCC2(CC1)Nc1ccccc1-n1cccc12	–	–
COc1cccc(NC(=O)COc2c(C)ccc(C)c2C)c1	–	–
Cc1ccc(C)c(C(C)Sc2ncccc2C(=O)O)c1 (centres undefined)	·	–
COc1cccc(Nc2nc(-c3ccc(F)cc3)cs2)c1	59	–
SMILES	mHTT-CaM PPI inh	Pf apPOL inh
CC(C)C(=O)NC(c1cccs1)c1cc(Cl)c2cccnc2c1O (centres undefined)	–	–
CSc1cccc(NC(=O)Cn2ccc3c(=O)[nH]ccc32)c1	–	–
CCC(C(=O)N1CCC(CCOc2ccncc2)CC1)c1ccccc1 (centres undefined)	–	–
COc1ccc(-c2c3c(=O)n(C)c(=O)n(C)c3cn2C)cc1	–	89.8
O=C(CSc1n[nH]c(-c2ccccc2)n1)Nc1ccccc1[N+](=O)[O-]	–	–
Cc1ccccc1CNC1CCN(c2ccc(C(=O)Nc3ccc(F)cc3)cn2)C1 (centres undefined)	–	–
CCc1nc(C2CCCN(C(=O)CCc3c[nH]c4ccccc34)C2)n[nH]1 (centres undefined)	–	–
CC(=O)N1N=C(c2ccc(F)cc2)OC12CCCC2	–	–
CCSc1nnc2c(n1)OC(c1cc3c(cc1[N+](=O)[O-])OCO3)Nc1ccccc1-2 (centres undefined)	53.0	–
COc1ccc([C@H]2C[C@@H](n3cc(-c4ccc(F)cc4)nn3)[C@H](O)CN2Cc2cccs2)cc1	–	–
Cc1nc2ccc(N(C)C)cc2s1	–	–
CCOCCCn1c(SCc2c(F)cccc2Cl)nc2ccccc2c1=O	–	–
NNc1ncnc2sc3c(c12)CCN(Cc1ccccc1)C3	90	–
Cc1ccc2c(=O)cc(-c3ccc(Cl)cc3)oc2c1	–	–
COc1ccccc1C1CC(c2cc(Cl)ccc2O)=NN1 (centres undefined)	–	–
CN(c1cc2c(c3c1ccn3C)C1CCC2O1)C1CCCCC1 (centres undefined)	59	–
COc1cccc(C2C(C(=O)Nc3ccccc3)=C(C)Nc3nc(-c4ccccc4)nn32)c1OC (centres undefined)	70.0	–
O=C1OC(c2ccccc2)=N/C1=C/c1cccc(Cl)c1Cl	–	–
CCN(CC)CC(O)Cn1c(C)c(C)c2ccccc21 (centres undefined)	–	–
CCn1nc(C)c2ccn(CC(=O)NC(C)C)c(=O)c21	–	–
N#CC1=C(N)OC2=C(CCCC2)C1c1ccc(F)cc1 (centres undefined)	–	–
Cn1cc(C(c2ccco2)c2cn(C)c3ccccc23)c2ccccc21	58.0	–
c1ccc(-c2ccccn2)nc1	·	–
COc1ccc(C2C(C#N)=C(N)Oc3cccc(O)c32)cc1 (centres undefined)	–	–
Cc1ccc(Nc2nc(-c3ccccc3)cs2)cc1	64.0	–
SMILES	mHTT-CaM PPI inh	Pf apPOL inh
COc1ccc(NC(=O)Cn2ccc3c(=O)[nH]ccc32)cc1Cl	–	78
c1ccc2c(N3CCOCC3)nc(-c3ccncc3)nc2c1	61.0!	–
COc1ccc(-c2c([C@H]3[C@@H]4C=CCC[C@@]4(C)C(=O)N3Cc3ccccc3)ccc3ccccc23)cc1	58	–
CC(=O)N1N=C(c2c(-c3ccccc3)c3cc(Cl)ccc3[nH]c2=O)CC1c1ccccc1Cl (centres undefined)	93	–
Cc1cc(O)c2c(c1)OC(=Cc1cn(C)c3ccccc13)C2=O	72	–
CCC(C)(C)C(=O)N1CCN(c2ccc(NC(=O)c3ccc(F)cc3)cn2)CC1	–	–
CC(NC(=O)Nc1ccc(Cl)c(Cl)c1)c1ccccc1 (centres undefined)	73	–
Cc1cc(Cl)ccc1NC(=O)CSc1cccc2cccnc12	–	–
O=C(COc1ccc(F)cc1)Nc1nnc(C2CC(=O)N(c3ccc(F)cc3)C2)o1 (centres undefined)	67.7	–
CCSc1nnc(NC(=O)c2ccc(-n3ccnc3C)nn2)s1	–	–
COc1ccc(C)cc1N(CC(=O)Nc1cccc(Br)c1)S(C)(=O)=O	–	–

Screening data: PubChem, University of Kansas High Throughput Screening Laboratory
